The list is not random: actives were taken first. Their share in the collection is about 1.2%.
Avidin bead fluor – avidin bead compound fluorescence profile; Avidin beads, compound fluorescence 488/530 nm, flow cytometry; hits give high values; fluorescence (KMESF) at 10 µM; hit rate 0.38% among 220,000; AID 1775; in the data active = fluorescence above about 47
RGS4-Gao reg – human RGS4-Galphao interaction regulation; P09471; Multiplexed bead flow cytometry, RGS4-Galphao binding; actives lie on both sides; binding response (% of control), % at 10 µM; hit rate 0.33% among 220,000; AID 1415; in the data active = binding response below about 49% or above about 150%; inactive = in between;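 note: fluorescent Galphao activated with aluminum fluoride binding bead-coupled RGS4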
Target sequence (P09471 whole entry, looked up): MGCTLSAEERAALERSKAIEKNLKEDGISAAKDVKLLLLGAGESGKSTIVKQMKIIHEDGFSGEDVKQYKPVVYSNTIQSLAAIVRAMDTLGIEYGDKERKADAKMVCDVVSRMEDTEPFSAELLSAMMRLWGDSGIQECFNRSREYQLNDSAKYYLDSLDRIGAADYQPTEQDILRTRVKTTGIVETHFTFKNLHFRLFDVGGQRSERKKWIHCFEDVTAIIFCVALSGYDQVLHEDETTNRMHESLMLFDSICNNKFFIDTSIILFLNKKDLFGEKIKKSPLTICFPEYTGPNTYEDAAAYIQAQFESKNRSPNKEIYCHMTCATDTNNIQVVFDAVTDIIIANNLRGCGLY
RGS16-Gao – RGS16-Galphao interaction regulator (human); O15492+P09471; binding response (% of control), % at 10 µM; AID 1441; bead-based flow cytometry RGS16-Galphao binding, fluorescence; actives lie on both sides; hit rate 0.38% among 220,000;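 note: Galphao activated by GDP with aluminum fluoride before binding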
GSH fluor – GSH bead compound fluorescence profile. GSH beads flow cytometry, compound fluorescence 488/530 nm; hits give high values. hit rate 0.25% among 190,000. fluorescence (KMESF) at 10 µM. AID 1776; in the data active = fluorescence above about 89;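 note: glutathione beads carrying GST-tagged Bcl family fusion proteins plus one bare bead set; values are compound well signal with DMSO vehicle wells as background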
RGS7-Gao reg – human RGS7-Galphao interaction regulation; P09471; binding response (% of control), % at 10 µM; hit rate 0.35% among 220,000; AID 1439; Multiplexed bead flow cytometry, RGS7-Galphao binding; actives lie on both sides; in the data active = binding response below about 49% or above about 150%; inconclusive = no clear call, values can overlap the other calls; inactive = in between;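 note: fluorescent Galphao held in activated GDP-AlF4 state binding bead-coupled RGS7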
RGS8-Gao reg – modulates binding of RGS8 to human Galphao | AID 1423 | P09471 | hit rate 0.34% among 220,000 | response (percent of control binding), % at 10 µM | multiplexed bead flow cytometry; actives lie on both sides; in the data active = response below about 60% or above about 140%; inactive = in between;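 note: Galphao activated as the GDP aluminium fluoride complex binding bead-coupled RGS8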
RGS4-Gao HTS – modulates binding between human RGS4 and Galphao; hit rate 99% among 1,600; shares compounds with RGS16-Gao; AID 1504; multiplexed bead flow cytometry, RGS–Galpha-o binding; RGS4–Galpha-o binding response, % at 10 µM;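 note: fluorescently labeled Galpha-o bound to GDP with aluminium fluoride binding biotinylated RGS beads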
Biotin-avidin – interferes with biotinylated probe binding to avidin beads; shares compounds with RGS16-Gao; streptavidin beads, fluorescein-biotin binding, flow cytometry; inhibition, % at 10 µM; 1,700 tested, under 10 active; AID 1783;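 active = inhibition above 50%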;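 note: median green fluorescence of gated singlet beads compared with DMSO control wells; 0% = DMSO wells and 100% = complete loss of bead fluorescence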
RGS8-Gao confirm – RGS8-Galphao interaction regulation, single point confirmation. binding response (% of control), % at 10 µM. hit rate 3% among 1,700. AID 1836. shares compounds with RGS16-Gao. bead-based flow cytometry RGS8-Galphao binding, fluorescence; actives lie on both sides; in the data active = binding response below about 72% or above about 130%; inactive = in between;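 note: Galphao activated as GDP AlF4 complex before binding bead RGS8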
RGS7-Gao confirm – confirmation of regulators of human RGS7-Galphao interaction | bead-based flow cytometry RGS7-Galphao binding; actives lie on both sides | AID 1837 | response (percent of control binding), % at 10 µM | hit rate 7.8% among 1,700 | shares compounds with RGS16-Gao; in the data active = response below about 75% or above about 130%; inactive = in between;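 note: fluorescent Galphao activated with GDP and aluminum fluoride binding bead-coupled RGS7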
RGS16-Gao conf – RGS16-Galphao interaction regulation, single point confirmation; bead-based flow cytometry, RGS16-Galphao binding; actives lie on both sides; shares compounds with RGS16-Gao; AID 1838; hit rate 4% among 1,700; response (% of control binding), % at 10 µM; in the data active = response below about 74% or above about 130%; inactive = in between;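 note: Galphao activated as the GDP aluminium fluoride complex binding bead-coupled RGS16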
RGS4-Gao single – RGS4-Galphao interaction regulation, single point confirmation; shares compounds with RGS16-Gao; RGS4-Galphao binding, multiplexed bead flow cytometry; actives lie on both sides; binding response (% of control), % at 10 µM; hit rate 4% among 1,700; AID 1840; in the data active = binding response below about 74% or above about 130%; inactive = in between
RGS19-Gao conf – RGS19-Galphao interaction regulation, single point confirmation. shares compounds with RGS16-Gao. bead-based flow cytometry RGS19-Galphao binding; actives lie on both sides. response (percent of control binding), % at 10 µM. hit rate 5% among 1,700. AID 1841; in the data active = response below about 50% or above about 160%; inactive = in between;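 note: 100% = no compound control and 0% = blank background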
Target sequence (P09471 whole entry, looked up): as above
Target sequence (P49795 whole entry, looked up): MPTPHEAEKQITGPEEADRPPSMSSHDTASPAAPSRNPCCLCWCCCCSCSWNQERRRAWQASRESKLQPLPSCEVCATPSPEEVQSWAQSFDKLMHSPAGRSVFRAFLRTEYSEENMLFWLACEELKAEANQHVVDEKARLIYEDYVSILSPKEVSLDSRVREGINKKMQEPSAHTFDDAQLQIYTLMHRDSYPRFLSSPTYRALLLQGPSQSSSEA
An asterisk follows results filed as active; ? = inconclusive; / = no result given; [ ] = another dose, or the depositor's remark. Unless noted, the rule behind the calls is not given here.

SMILES	Avidin bead fluor	RGS4-Gao reg	RGS16-Gao	GSH fluor	RGS7-Gao reg	RGS8-Gao reg	Biotin-avidin	RGS8-Gao confirm	RGS7-Gao confirm	RGS16-Gao conf	RGS4-Gao single	RGS19-Gao conf	others
COc1ccc(OC)c(/C(O)=C/C(=O)C(=O)Nc2cc(C)ccc2OC)c1	-1	49*	710	29	68	82	0	89	75*	87	84	127
CCN(CC)c1ccc(N=Cc2ccccc2[N+](=O)[O-])cc1	2	93	58	9	95	84	/	/	/	/	/	/
Oc1c(/C=C/C=C/C=Nc2ccccc2)sc(=S)n1Cc1ccccc1	4	94	91	/	?	97	/	/	/	/	/	/
CCN(C(=O)c1cc2cccc(OC)c2oc1=O)C1CCCCC1	112*	187*[activator]	223*[activator]	18	188*[activator]	85	3	99	101	96	99	100
O=c1cc(CSc2nnc(COc3ccccc3)n2-c2ccccc2)c2ccccc2[nH]1	-2	-76*	28	14	-15*	104	-2	100	91	99	96	91
OCCN(Cc1ccccc1)Cc1cccc(C(F)(F)F)c1	/	/	/	46	/	/	1	98	90	96	94	70
Cc1cc(C)nc(NC(=NCCc2c[nH]c3ccccc23)NC(=O)Nc2ccc(Cl)c(Cl)c2)n1	10	108	13*	11	106	82	0	100	100	100	100	108	RGS4-Gao HTS=108*
O=C(Nc1ccc2c(c1)OCO2)N1CCN(c2cccc(C(F)(F)F)c2)CC1	0	47*	-243	32	68	72	-1	98	96	97	98	105
N#CCCn1cc(/C=N/NC(N)=S)c(-c2ccc(-c3ccccc3)cc2)n1	7	108	97	11	109	103	/	/	/	/	/	/
COc1cccc(Oc2cn[nH]c2-c2ccc(OC)cc2O)c1	187*	133	107	28	281*[activator]	93	/	/	/	/	/	/	RGS4-Gao HTS=133*
COc1cc(OC)cc(-c2n[nH]c(=S)n2-c2ccc3c(c2)OCO3)c1	1	101	21*	15	104	81	3	97	105	97	104	88	RGS4-Gao HTS=101*
CCN(CC)CCN1C(=O)C(=O)/C(=C(/O)c2c(C)[nH]c(C(=O)OC)c2C)C1c1ccccc1OC (stereo unspecified)	23	176*[activator]	266	6	159*[activator]	145*[activator]	0	100	108	103	105	101
COc1ccc(/C=C(/CC(=O)Nc2ccccc2)c2nc3ccccc3s2)cc1	4	76	18*	9	74	70	0	99	84	94	89	109	RGS4-Gao HTS=76*
O=C(COC(=O)Cn1cnc2ccccc21)NCc1ccc(F)cc1	9	101	103	15	?	102	/	/	/	/	/	/
Nn1c(SCC(=O)NC2CCCCC2)nnc1C1CC1	11	102	103	36	102	102	/	/	/	/	/	/
Cc1ccc(C2=NN3C(=O)c4ccccc4C3C2)cc1 (stereo unspecified)	1	26*	40	/	?	64	-2	102	98	102	101	113
Nc1nc(-c2cc3ccccc3o2)cs1	9	98	100	/	?	99	/	/	/	/	/	/
O=c1c2ccccc2sn1-c1cc(S(=O)(=O)N2CCOCC2)ccc1N1CCOCC1	1	99	0.6*	19	123	48*	/	/	/	/	/	/	RGS4-Gao HTS=99*
CCCCn1c(/N=C/c2ccc(N(C)C)cc2)nc2ccccc21	6	98	105	23	104	100	/	/	/	/	/	/
COc1ccc(CN2CCC(CO)(Cc3ccccc3C(F)(F)F)CC2)c(F)c1	7	98	100	15	92	99	/	/	/	/	/	/
COc1ccc(Nc2nc(-c3ccccc3)nc3ccccc23)cc1S(=O)(=O)N1CCOCC1	7	97	95	/	?	99	/	/	/	/	/	/
COC(=O)c1ccccc1NC(=O)CN1CCC(C)CC1	9	98	101	19	?	101	/	/	/	/	/	/
COc1ccc(NC(=O)CSc2ncnc3c2cnn3CCc2ccccc2)cc1	0	-20*	-12*	9	0.3*	19*	-1	100	101	101	103	103
COc1ccc(CN2CCN(C(=O)c3cc(-c4cccnc4)nc4ccc(Cl)cc34)CC2)c(OC)c1OC	9	102	100	15	?	99	/	/	/	/	/	/
COc1ccc2nc(SCC(=O)NCC(F)(F)F)[nH]c2c1	12	96	97	63	95	96	/	/	/	/	/	/
SMILES	Avidin bead fluor	RGS4-Gao reg	RGS16-Gao	GSH fluor	RGS7-Gao reg	RGS8-Gao reg	Biotin-avidin	RGS8-Gao confirm	RGS7-Gao confirm	RGS16-Gao conf	RGS4-Gao single	RGS19-Gao conf	others
Cc1ccc(C(=O)N2CCN(c3ccc([N+](=O)[O-])cc3-n3cccc3)CC2)cc1	8	101	99	/	?	99	/	/	/	/	/	/
Clc1ccccc1Cn1nnc2c(NCCN3CCOCC3)ncnc21	16	114	234	26	117	141*[activator]	1	103	105	102	103	91	RGS4-Gao HTS=114*
CCN(CC)S(=O)(=O)c1ccc(NC=C(C#N)C#N)cc1	8	100	100	/	?	101	/	/	/	/	/	/
CNc1ncnc2sc(-c3ccccc3)cc12	0	24*	13*	11	11*	16*	2	104	103	104	102	98
COc1ccc2cc(S(=O)(=O)N3CCOCC3)ccc2c1	37	103	101	16	101	98	/	/	/	/	/	/
CC1(C)CC(=O)C=C(Nc2ccc(F)cc2F)C1	18	104	110	11	106	103	/	/	/	/	/	/
Cc1ccc(CSCCC(=O)NCCc2ccc(Cl)cc2)cc1	121*	188*[activator]	212	17	212*[activator]	112	2	95	95	95	97	87
Cc1ccc2c(c1)NC(=O)C(CC(=O)NCc1cccnc1)O2 (stereo unspecified)	3	154*[activator]	285	21	145	161*[activator]	-1	97	104	98	99	100
